Hit rate of the full screen: of about 5,500 compounds, about 2,000 (36%) were called active. Another 18% or so got no clear call; they are omitted. Some of the results follow. Unmarked numbers belong to inactive results. Cut-off read from the data, not from the text of the source: active = normalized growth mostly below about 0.91 (no sharp cut-off); inconclusive = no clear call, values can overlap the other calls; inactive = mostly above about 0.92.
Experiment: chemical genetic growth profiling, strain panel (AID 1159580);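 note: tested at 20 µM; growth read once vehicle control cultures reached saturation at 30 °C; 1 = growth at the plate median or of vehicle wells; lower values mean less growth of the strain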
Conditions: S. cerevisiae deletion strains, growth OD
[1] = locus YAL013W, strain DEP1, active compounds read low
[2] = locus YGR078C, strain PAC10, active compounds read low
[3] = locus YJR075W, strain HOC1, active compounds read low
[4] = locus YMR263W, strain SAP30, active compounds read low
[5] = locus YMR307W, strain GAS1, active compounds read low
[6] = locus YNL153C, strain GIM3, active compounds read low
[7] = locus YNL322C, strain KRE1, active compounds read low
[8] = locus YPL055C, strain LGE1, active compounds read low
[9] = locus YPL241C, strain CIN2, active compounds read low
[10] = locus YAL040C, strain CLN3, active compounds read low
[11] = locus YCL061C, strain MRC1 (second series), active compounds read low
[12] = locus YDR363W, strain ESC2, active compounds read low
[13] = locus YER002W, strain NOP16, active compounds read low
[14] = locus YNL175C, strain NOP13, active compounds read low
[15] = locus YNL197C, strain WHI3, active compounds read low
[16] = locus YNL224C, strain SQS1, active compounds read low
[17] = locus YOR083W, strain WHI5 (second series), active compounds read low

Q: For `CCOC(=O)CC1=Nn2c(nnc2-c2cc(Cl)cc(Cl)c2)SC1`, which normalized growth [1] is on record?
A: Its normalized growth is 0.97.

Q: And the normalized growth (locus YBR229C, strain ROT2, active compounds read low)?
A: Its normalized growth is 0.905 (active).

Q: What about the normalized growth (locus YDL101C, strain DUN1, active compounds read low) of the same compound?
A: The normalized growth was 0.914.

Q: And the normalized growth (locus YDL134C, strain PPH21, active compounds read low)?
A: Its normalized growth is 0.996.

Q: And the normalized growth (locus YDR150W, strain NUM1, active compounds read low)?
A: The normalized growth was 0.857.

Q: What about the normalized growth (locus YEL061C, strain CIN8, active compounds read low) of the same compound?
A: Its normalized growth is 0.934.

Q: And the normalized growth [2]?
A: Its normalized growth is 0.97.

Q: And the normalized growth (locus YGR229C, strain SMI1, active compounds read low)?
A: Its normalized growth is 0.979.

Q: And the normalized growth (locus YHR030C, strain SLT2, active compounds read low)?
A: Its normalized growth is 0.538 (active).

Q: And the normalized growth (locus YHR087W, strain rtc3, active compounds read low)?
A: The normalized growth was 0.927.

Q: What about the normalized growth (locus YJL187C, strain SWE1, active compounds read low) of the same compound?
A: Its normalized growth is 0.913 (active).

Q: What about the normalized growth (locus YJR043C, strain POL32, active compounds read low) of the same compound?
A: Its normalized growth is 0.989.

Q: What about the normalized growth [3] of the same compound?
A: Its normalized growth is 0.811 (active).

Q: What about the normalized growth (locus YLR039C, strain RIC1, active compounds read low) of the same compound?
A: Its normalized growth is 0.91.

Q: What about the normalized growth (locus YLR058C, strain SHM2 (second series), active compounds read low) of the same compound?
A: Its normalized growth is 0.971.

Q: And the normalized growth (locus YLR085C, strain ARP6, active compounds read low)?
A: Its normalized growth is 0.808.

Q: And the normalized growth (locus YLR262C, strain YPT6, active compounds read low)?
A: The normalized growth was 0.982.

Q: And the normalized growth (locus YML094W, strain GIM5, active compounds read low)?
A: The normalized growth was 0.823 (active).

Q: And the normalized growth (locus YMR219W, strain ESC1, active compounds read low)?
A: The normalized growth was 0.955.

Q: And the normalized growth [4]?
A: The normalized growth was 0.965.

Q: And the normalized growth [5]?
A: Its normalized growth is 0.806.

Q: What about the normalized growth [6] of the same compound?
A: Its normalized growth is 0.95.

Q: And the normalized growth (locus YNL298W, strain CLA4 (second series), active compounds read low)?
A: The normalized growth was 0.823 (active).

Q: What about the normalized growth [7] of the same compound?
A: The normalized growth was 0.977.

Q: And the normalized growth (locus YNR030W, strain Alg12, active compounds read low)?
A: The normalized growth was 0.914.

Q: What about the normalized growth [8] of the same compound?
A: Its normalized growth is 0.864.

Q: What about the normalized growth [9] of the same compound?
A: Its normalized growth is 1.01.

Q: What about the normalized growth (locus YPR135W, strain CTF4, active compounds read low) of the same compound?
A: Its normalized growth is 0.714.

Q: For `C=CCN1CC[C@]23CCCCC2[C@H]1Cc1ccc(O)cc13` (stereo not given in full), which normalized growth [1] is on record?
A: The normalized growth was 1.02.

Q: What about the normalized growth [10] of the same compound?
A: Its normalized growth is 1.01.

Q: And the normalized growth [11]?
A: The normalized growth was 1.01.

Q: And the normalized growth [12]?
A: The normalized growth was 1.02.

Q: What about the normalized growth [13] of the same compound?
A: Its normalized growth is 1.

Q: And the normalized growth [2]?
A: The normalized growth was 0.995.

Q: What about the normalized growth [3] of the same compound?
A: The normalized growth was 0.999.

Q: And the normalized growth [5]?
A: The normalized growth was 1.01.

Q: What about the normalized growth [6] of the same compound?
A: Its normalized growth is 1.02.

Q: And the normalized growth [14]?
A: The normalized growth was 1.01.

Q: And the normalized growth [15]?
A: Its normalized growth is 0.997.

Q: And the normalized growth [16]?
A: The normalized growth was 0.988.

Q: What about the normalized growth [17] of the same compound?
A: Its normalized growth is 1.01.

Q: With `C=CCN1CCC23c4c5ccc(O)c4O[C@H]2C(=O)CC[C@@]3(O)C1C5` (stereo not given in full) as the compound, how does the normalized growth [1] read?
A: The normalized growth was 1.01.

Q: And the normalized growth [10]?
A: Its normalized growth is 1.

Q: What about the normalized growth [11] of the same compound?
A: The normalized growth was 1.

Q: What about the normalized growth [12] of the same compound?
A: Its normalized growth is 1.01.

Q: What about the normalized growth [13] of the same compound?
A: Its normalized growth is 0.994.

Q: And the normalized growth [4]?
A: The normalized growth was 0.998.

Q: What about the normalized growth [5] of the same compound?
A: Its normalized growth is 0.998.

Q: And the normalized growth [14]?
A: Its normalized growth is 0.997.

Q: What about the normalized growth [15] of the same compound?
A: Its normalized growth is 1.01.

Q: And the normalized growth [16]?
A: The normalized growth was 1.01.

Q: What about the normalized growth [7] of the same compound?
A: The normalized growth was 1.01.

Q: What about the normalized growth [17] of the same compound?
A: The normalized growth was 1.

Q: And the normalized growth [8]?
A: The normalized growth was 1.02.

Q: What about the normalized growth [9] of the same compound?
A: Its normalized growth is 1.

Source: PubChem BioAssay AID1159580 (chemical genetic matrix, 2015)
